# Legend:
# Conditions in all cases: concentration: 1 μM, replicates: in singlicate; n = 1
# [1] = system: CSNK2A2
# [2] = system: T1, CTK
# T1 construct: gene MATK
# [3] = system: DAPK1
# [4] = system: DAPK2
# [5] = system: DAPK3
# [6] = system: T2, DCAMKL1
# T2 construct: gene DCLK1
# [7] = system: T3, DCAMKL2
# T3 construct: gene DCLK2
# [8] = system: T4, DCAMKL3
# T4 construct: gene DCLK3
# [9] = system: DDR1
# [10] = system: DDR2
# [11] = system: T5, DLK
# T5 construct: gene MAP3K12
# [12] = system: T6, DMPK2
# T6 construct: gene CDC42BPG
# [13] = system: DMPK
# [14] = system: T7, DRAK1
# T7 construct: gene STK17A
# [15] = system: T8, DRAK2
# T8 construct: gene STK17B
# [16] = system: DYRK1A
# [17] = system: DYRK1B
# [18] = system: DYRK2
# [19] = system: EGFR
# [20] = system: EIF2AK1
# 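Note: KINOMEscan kinase panel screen.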
Structure (SMILES),%Inh [1],%Inh [2],%Inh [3],%Inh [4],%Inh [5],%Inh [6],%Inh [7],%Inh [8],%Inh [9],%Inh [10],%Inh [11],%Inh [12],%Inh [13],%Inh [14],%Inh [15],%Inh [16],%Inh [17],%Inh [18],%Inh [19],%Inh [20]
COc1cc(Nc2ccnc3ccc(C(F)(F)F)cc23)cc(OC)c1OC [GW577382],62%,8%,0%,4%,26%,5%,0%,2%,0%,23%,32%,4%,0%,0%,0%,4%,16%,0%,27%,2%
COc1ccc(-n2cnc3c(N)ncnc32)cc1 [SKF-97236],3%,3%,13%,1%,0%,13%,0%,9%,10%,0%,0%,0%,6%,43%,0%,1%,0%,0%,0%,31%
COc1cc2nccc(Nc3cccc(Oc4ccccc4)c3)c2cc1OC.Cl [GW284543],4%,10%,0%,0%,0%,11%,0%,23%,17%,9%,24%,0%,0%,2%,26%,6%,0%,11%,40%,0%
COc1ccc(-c2coc3ccc(-c4nnc(SCc5cccc(C#N)c5)o4)cc23)cc1,28%,0%,29%,0%,0%,35%,0%,0%,0%,3%,1%,0%,0%,2%,7%,5%,0%,2%,0%,30%
Nc1nccc2scc(-c3ccc4c(c3)CCN4C(=O)Cc3ccccc3)c12 [GSK2576924],13%,0%,12%,3%,21%,16%,0%,27%,43%,3%,7%,22%,0%,1%,0%,0%,19%,20%,21%,0%
O=C(NCCNc1ccnc(Nc2ccc(F)cc2)n1)Nc1ccc2c(c1)OCO2 [GSK1379882],16%,0%,19%,8%,26%,0%,0%,0%,0%,18%,5%,11%,0%,10%,0%,7%,0%,23%,0%,0%
Cc1cccc(-c2nc(Nc3ccc4c(cnn4C)c3)c3ccccc3n2)n1 [GW876731],0%,4%,0%,0%,14%,0%,11%,0%,3%,1%,0%,22%,8%,7%,3%,0%,20%,11%,0%,0%
Nc1n[nH]c2ncc(-c3ccccc3)cc12 [SB-517081],11%,0%,12%,0%,29%,13%,13%,22%,0%,23%,27%,0%,0%,34%,0%,17%,0%,30%,0%,18%
O=C(Nc1ccc2c(c1)OCO2)NC1CCN(c2ccnc(NCc3ccc(F)cc3)n2)CC1 [GSK1379859],22%,0%,22%,0%,0%,14%,0%,18%,9%,0%,22%,16%,0%,6%,0%,7%,14%,5%,44%,10%
COc1cc2ncn(-c3cc(OCCCc4ccccc4)c(C(N)=O)s3)c2cc1OC [GSK205189],3%,0%,0%,26%,0%,0%,17%,1%,2%,3%,0%,0%,0%,0%,0%,7%,0%,0%,15%,1%
Cc1nn2c(=O)cc(N3CCOCC3)nc2n1Cc1cccc(Cl)c1Cl [GSK2342769],5%,0%,27%,21%,64%,0%,0%,7%,25%,0%,12%,0%,0%,0%,0%,26%,29%,0%,25%,0%
Cc1ccccc1COc1cc(-n2cnc3cc(Cl)ccc32)sc1C(N)=O [GW813349],54%,0%,0%,0%,0%,0%,2%,10%,0%,1%,0%,2%,0%,0%,1%,15%,34%,19%,2%,6%
COc1cc(Nc2nccc(N3CCC(NC(=O)C4COc5ccccc5O4)C3)n2)cc(OC)c1OC (stereo not shown) [GSK1379761],0%,0%,0%,20%,11%,0%,0%,0%,1%,61%,60%,0%,0%,0%,0%,0%,5%,19%,43%,0%
COC(=O)c1c(-c2ccccc2)c2cc(C)ccc2c(=O)n1Cc1ccccc1,0%,0%,1%,0%,0%,0%,6%,0%,60%,33%,0%,0%,0%,0%,0%,0%,6%,0%,0%,0%
COc1ccc(Nc2nccc(N3CCC(NS(=O)(=O)c4ccc(NC(C)=O)cc4)C3)n2)cc1 (stereo not shown) [GSK1379729],18%,0%,0%,0%,6%,10%,0%,53%,13%,26%,23%,8%,0%,0%,4%,8%,3%,3%,36%,0%
COc1cc2ncn(-c3cc(OCc4ccncc4)c(C(N)=O)s3)c2cc1OC [GSK336313],29%,0%,8%,0%,10%,4%,0%,55%,0%,0%,0%,12%,0%,0%,0%,13%,19%,23%,24%,0%
COC(=O)c1c(-c2ccccc2)c2cc(Br)ccc2c(=O)n1Cc1ccc(S(C)(=O)=O)cc1,42%,35%,0%,11%,7%,24%,0%,0%,29%,17%,0%,5%,0%,3%,0%,20%,45%,44%,5%,13%
COc1cc(OC)cc(-c2cc3cnc(N)nc3nc2NC(=O)NC(C)(C)C)c1,0%,1%,0%,0%,0%,0%,0%,0%,68%,11%,4%,0%,16%,0%,0%,0%,16%,0%,,4%
Cc1nnc(-c2ccc3ncn(-c4ccc(S(C)=O)cc4)c3c2)o1 (stereo not shown),35%,0%,26%,0%,0%,37%,12%,9%,0%,0%,0%,0%,1%,3%,18%,0%,26%,7%,0%,0%
